# Screening data (PubChem)
# Pf Dd2 growth: inhibitors of Plasmodium falciparum Dd2 growth | P. falciparum Dd2 growth, SYBR Green, 72 h | Potency, µM (doses to about 28.9 µM), for inactives: top-dose activity, negative = inhibition, actives largely listed as inhibitors | 4.3% of 120,000 active | AID 1347417; active = well fitted inhibition curve with a large enough effect;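 also: plate controls were DMSO vehicle for no effect and reference drug for full effect; nearly all actives have a fitted effect of over 65% in size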
#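 Infected erythrocytes (Dd2, 0.3% parasitemia, 2.5% hematocrit final) are added to compound in RPMI-1640/Albumax II medium, grown 72 h at 37C in low oxygen, then lysed with saponin/Triton-X containing SYBR Green and read by fluorescence.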
# An asterisk follows results filed as active; i = inactive; [ ] = dose if it differs, or a comment. The full list was thinned out, with hits kept by preference. Potency is read from the fitted curve at half-maximal effect.
SMILES,Pf Dd2 growth
COc1ccc(C(=O)N2Cc3ccccc3CC23CCCN(C(=O)CN)C3)cc1 (stereo not drawn),-18%
Cc1ccc(CN2CCC3(CC2)C(C(=O)O)CC(=O)N3C)o1 (stereo not drawn),-7%
COc1cc2nc(Nc3cccc(C)c3)nc(N)c2cc1OC,2.5µM*
CCOc1cc(C2CC(=O)Nc3c2c(C)nn3-c2nc(C)cc(C)n2)ccc1O (stereo not drawn),-28%
CCCc1noc(-c2ccn3c(CNC(=O)c4ccc(C)cc4C)nnc3c2)n1,-7%
COc1cccc(C(=O)N2CCC(n3cc(-c4nc(C)no4)nn3)CC2)c1,49%
COc1cc(F)ccc1-c1cc(-c2ccc(=O)[nH]c2)c2cncn2c1,i
CCCNC(=O)c1cc2c(s1)CCN(C(C)=O)C2,5%
COc1ccc(-c2cc(C(=O)NCc3c(C)cc(C)[nH]c3=O)c3c(c2)N(C(C)C)CCO3)cc1OC,i
CC(=O)NCCCC(=O)N1CCOC2(CCN(C(=O)CCCN)CC2)C1,-4%
CCN(CC)c1cc(C)c2cc(NC(=O)c3cccc(F)c3)ccc2n1,-6%
COc1ccc(S(=O)(=O)c2cn(Cc3ccccc3)c3cc(F)c(F)cc3c2=O)cc1,-24%
O=C(c1cc(C2CC2)[nH]n1)N(Cc1ccc2c(c1)OCO2)C1CC1,-7%
CS(=O)(=O)N1C[C@@H]2CN(C(=O)NC3CCCC3)C[C@]2(C(=O)O)C1,7%
CCc1nc2c(c(-c3ccc(O)cc3)n1)CCN(C(=O)c1ccc(F)cc1)CC2,i
COC(=O)CC1CCN(C(=O)C[C@H]2NC(=O)c3ccccc3NC2=O)CC1,-10%
CC(O)c1cc2n(n1)CCCN(CC(=O)N1CCOc3ccccc31)C2 (stereo not drawn),-6%
Cc1noc(C)c1C(=O)N1CCC2(CC1)CN(C(=O)N(C)C)Cc1ccccc1O2,-20%
COC(=O)c1ccc([C@@H]2Nc3c(OC)ccc(C)c3[C@@H]3C=CC[C@@H]32)cc1,3.2µM*
O=Cc1ccc(-c2ccc(F)cc2)cc1,18%[44.1 µM]
COCC(=O)N1CCC(Oc2ccccc2C(=O)N2CCN(C)C(=O)[C@@H]2C)CC1,-17%
O=C1CCCCCN1C1CCN(Cc2ccc(OC(F)(F)F)cc2)CC1,i
COc1ncccc1-c1nccc2c(=O)cc(-c3cccnc3)oc12,-8%[44.1 µM]
O=C(NC1CCN(c2cc(-c3ccccc3)[nH]n2)CC1)c1ccc(F)c(Cl)c1,i
COCc1nc(C2CC(N)C2)cc(N2CCC(NS(C)(=O)=O)CC2)n1 (stereo not drawn),-11%
SMILES,Pf Dd2 growth
CC1=C[C@@H](CNS(=O)(=O)c2ccccc2)[C@H](C(C)C)C[C@H]1Cc1nc2ccncc2[nH]1,-19%[44.1 µM]
O=C(Nc1cc(F)cc(F)c1)c1cnc(-c2ccc(F)cc2)nc1-c1ccncc1,10µM*
Fc1cccc(-c2nnn3c2nc(NCCc2ccccc2)c2ccccc23)c1,19%
COc1ccc(C(=O)N[C@@H]2CN(C(=O)Nc3ccc(OC(F)(F)F)cc3)CCC[C@H]2O)cc1,5µM*
Cc1ccc(S(=O)(=O)N2CCC(CC(=O)NCc3ccccc3)C2)cc1C (stereo not drawn),i
COCCN1C(=O)c2ccccc2C(C(=O)Nc2nc(C)c(C)s2)C12CCCCC2 (stereo not drawn),3.5µM*
Cc1cccc(NC(=O)N2CCC(Oc3ccc(-c4noc(C)n4)cc3)C2)c1 (stereo not drawn),1%[5.79 µM]
COCC(=O)N1CCC2(CC1)OC(=O)N(Cc1cccnc1)C2(C)c1ccccc1 (stereo not drawn),-2%[44.1 µM]
COC[C@H]1CCCN1Cc1nc(C2(O)CCN(CC(C)C)CC2)cs1,i
Cc1nc2cc(C(=O)NC3CCCCCC3)ccc2n1-c1ccc(Br)cc1,18%
CC1=C(C(=O)OCC2CCCCC2)C(c2cccc(Cl)c2Cl)CC(=O)N1 (stereo not drawn),6%
O=C(Nc1ccc(I)cc1)c1cc(-c2ccc[nH]2)n[nH]1,-12%
CCc1ocnc1C(=O)N1CCCC(CNC(=O)c2n[nH]c3ccccc23)C1 (stereo not drawn),17%
O=Cc1ccccc1-c1ccccn1,12%[44.1 µM]
COC(=O)c1c(-c2ccc(Cl)cc2)noc1N1CCN(c2cccc(C)c2C)CC1,4.5µM*
O=C1CC(c2ccccc2)N(C(=O)CNC(=O)c2cc(-c3ccc(F)cc3)n[nH]2)CCCCCN1 (stereo not drawn),i
O=C(CCC1CCCN(Cc2cc3c(cc2Cl)OCO3)C1)Nc1ccccc1F (stereo not drawn),-25%
COc1cccc(CCC(=O)N2CCC3(CC2)N=C(c2ccccc2)NO3)c1,11µM*
Cc1ccc(NC(=O)Nc2nnc(N(C)Cc3ccccc3)s2)c(C)c1,-23%
Cc1ccc(OCC(=O)NCCC2CCN(C(=O)Nc3ccccc3C)CC2)cc1,-19%
Cc1ccc(CN2CCC3(CC2)COc2ccccc2CN3)cc1,6.3µM*
CN(C(=O)C1CCN(c2ncnc3c2nc2n3CCCCC2)CC1)c1ccccc1F,-20%
CCc1nc(-c2ccc(OC3CCN(Cc4cc(F)ccc4F)C3)cc2)no1 (stereo not drawn),28%[5.79 µM]
